Reference: PubChem BioAssay (Tox21)
Inconclusive results are not listed. The source made the active and inactive calls. Unless noted, calls come from the whole dose curve; as a rule, active = well fitted curve in the direction sought with a large enough effect in the repeat runs; inconclusive = weak or mixed curves; inactive = no such curve, though single readings can be large; an effect the other way counts as inactive or inconclusive.

Columns and labels:
[1] = qHTS assay to identify small molecule agonists of the peroxisome proliferator-activated receptor delta (PPARd) signaling pathway - cell viability counter screen (AID 743211); note: nearly all actives have a fitted effect of over 55% in size
Method in brief: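 Viability of GeneBLAzer PPARd UAS-bla HEK293H cells was assessed after 17 h compound incubation at 37C, using CellTiter-Glo reagent added after the reporter read and luminescence recorded 30 min later.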

[2] = biological target: Peroxisome proliferator-activated receptor delta (Homo sapiens) (UniProt Q03181); assay: qHTS assay to identify small molecule agonists of the peroxisome proliferator-activated receptor delta (PPARd) signaling pathway (AID 743212; calls by dose curve)
Peroxisome proliferator-activated receptor delta (Homo sapiens), sequence (Q03181 whole entry, looked up): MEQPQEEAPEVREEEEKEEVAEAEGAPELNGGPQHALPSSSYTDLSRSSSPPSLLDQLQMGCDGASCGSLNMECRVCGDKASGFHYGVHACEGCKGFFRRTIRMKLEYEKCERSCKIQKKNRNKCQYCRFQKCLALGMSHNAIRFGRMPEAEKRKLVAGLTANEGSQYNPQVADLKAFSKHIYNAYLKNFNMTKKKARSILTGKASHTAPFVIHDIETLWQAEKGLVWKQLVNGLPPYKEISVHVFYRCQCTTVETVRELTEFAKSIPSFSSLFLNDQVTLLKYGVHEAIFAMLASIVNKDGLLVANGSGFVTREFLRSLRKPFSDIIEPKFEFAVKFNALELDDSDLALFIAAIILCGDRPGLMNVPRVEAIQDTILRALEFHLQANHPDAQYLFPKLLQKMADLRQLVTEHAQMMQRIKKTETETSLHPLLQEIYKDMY
Method in brief: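 A PPARd-bla HEK293H line with beta-lactamase under an Upstream Activator Sequence is treated with compounds at 37 C. Substrate loading for 2 h at room temperature precedes the fluorescence measurement.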

[3] = biological target: Bile acid receptor (Homo sapiens) (UniProt Q96RI1); assay: qHTS assay to identify small molecule antagonists of the farnesoid-X-receptor (FXR) signaling pathway (AID 743217; active = well fitted inhibition curve with a large enough effect in the signal ratio in the repeat runs, not every such curve was filed as active; the % refers to the signal ratio)
Bile acid receptor (Homo sapiens), sequence (Q96RI1 whole entry, looked up): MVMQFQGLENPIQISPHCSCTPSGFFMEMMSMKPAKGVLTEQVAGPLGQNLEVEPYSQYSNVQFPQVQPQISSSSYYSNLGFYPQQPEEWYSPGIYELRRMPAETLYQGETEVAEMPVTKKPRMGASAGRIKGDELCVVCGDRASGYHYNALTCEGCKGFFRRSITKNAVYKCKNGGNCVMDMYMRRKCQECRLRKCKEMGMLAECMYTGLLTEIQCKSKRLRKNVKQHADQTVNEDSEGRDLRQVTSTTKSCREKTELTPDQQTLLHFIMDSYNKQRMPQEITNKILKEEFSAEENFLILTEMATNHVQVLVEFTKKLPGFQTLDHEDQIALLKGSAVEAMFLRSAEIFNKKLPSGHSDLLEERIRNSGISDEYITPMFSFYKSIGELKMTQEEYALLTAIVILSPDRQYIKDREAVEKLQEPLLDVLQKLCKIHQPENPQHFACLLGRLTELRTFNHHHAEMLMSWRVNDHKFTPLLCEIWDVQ
Method in brief: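 GeneBLAzer FXR-UAS-bla HEK 293T, CDCA-stimulated (50 uM final). Compound treatment 16 h, 37 °C. Detection: beta-lactamase cleavage of B/G FRET substrate, fluorescence.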

[4] = qHTS assay to identify small molecule agonists of the farnesoid-X-receptor (FXR) signaling pathway - cell viability counter screen (AID 743218); note: nearly all actives have a fitted effect of over 45% in size
Method in brief: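 Parallel cytotoxicity test: compound-treated (16 h, 37 C) HEK 293T FXR-bla reporter cells were lysed with CellTiter-Glo and luminescence recorded.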

[5] = biological target: Bile acid receptor (Homo sapiens) (UniProt Q96RI1); assay: qHTS assay to identify small molecule agonists of the farnesoid-X-receptor (FXR) signaling pathway (AID 743220; active = well fitted activation curve with a large enough effect in the signal ratio in the repeat runs, not every such curve was filed as active; the % refers to the signal ratio)
Method in brief: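 Beta-lactamase reporter under UAS control in GeneBLAzer FXR HEK 293T cells (5000/well) measured with LiveBLAzer FRET substrate after 2 h at room temperature. Compound exposure lasted 16 h at 37C.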

[6] = biological target: Vitamin D3 receptor (Homo sapiens) (UniProt P11473); assay: qHTS assay to identify small molecule agonists of the vitamin D receptor (VDR) signaling pathway (AID 743222; calls by dose curve)
Vitamin D3 receptor (Homo sapiens), sequence (P11473 whole entry, looked up): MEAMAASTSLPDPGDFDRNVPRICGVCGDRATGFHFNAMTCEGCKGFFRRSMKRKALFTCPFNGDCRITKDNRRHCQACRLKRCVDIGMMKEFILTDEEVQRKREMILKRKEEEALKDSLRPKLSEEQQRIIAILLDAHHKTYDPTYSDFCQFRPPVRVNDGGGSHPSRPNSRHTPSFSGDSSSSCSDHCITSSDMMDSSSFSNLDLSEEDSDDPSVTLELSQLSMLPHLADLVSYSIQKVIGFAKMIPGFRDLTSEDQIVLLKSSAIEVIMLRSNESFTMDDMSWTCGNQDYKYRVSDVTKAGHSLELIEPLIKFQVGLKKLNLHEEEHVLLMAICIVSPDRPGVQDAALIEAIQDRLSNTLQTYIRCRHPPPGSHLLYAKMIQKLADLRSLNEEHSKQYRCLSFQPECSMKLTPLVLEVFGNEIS
Method in brief: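 In VDR-bla cells, compound-induced beta-lactamase expression is quantified by FRET substrate fluorescence. Treatment lasts 16 h at 37C; substrate develops 2 h at room temperature.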

[7] = biological target: Vitamin D3 receptor (Homo sapiens) (UniProt P11473); assay: qHTS assay to identify small molecule antagonists of the vitamin D receptor (VDR) signaling pathway (AID 743223; active = well fitted inhibition curve with a large enough effect in the signal ratio in the repeat runs, not every such curve was filed as active; the % refers to the signal ratio)
Method in brief: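 Fluorescence from LiveBLAzer B/G FRET substrate, read after 2 h at room temperature, reflects beta-lactamase reporter activity in VDR-bla cells treated 16 h at 37C with compounds and agonist 1alpha,25-dihydroxyvitamin D3 (3 nM final).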

[8] = qHTS assay to identify small molecule antagonists of the peroxisome proliferator-activated receptor delta (PPARd) signaling pathway - cell viability counter screen (AID 743213); note: nearly all actives have a fitted effect of over 50% in size
Method in brief: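 Cytotoxicity counter screen: CellTiter-Glo luminescence read 30 min after addition, in the same wells as the reporter assay. There, PPARd UAS-bla HEK293H cells (3000/well) were treated 17 h at 37 C with compound and 300 nM L165041.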

[9] = biological target: Peroxisome proliferator-activated receptor delta (Homo sapiens) (UniProt Q03181); assay: qHTS assay to identify small molecule antagonists of the peroxisome proliferator-activated receptor delta (PPARd) signaling pathway (AID 743215; active = well fitted inhibition curve with a large enough effect in the signal ratio in the repeat runs, not every such curve was filed as active; the % refers to the signal ratio;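 note: cells stimulated with agonist L165041 at 300 nM final during compound exposure; series mostly up to about 62 µM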)
Method in brief: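 HEK293H UAS-bla, PPARd; agonist L165041 300 nM final with cpd in DMSO; 37 C 17 h; FRET substrate, RT 2 h; fluorescence intensity.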

[10] = qHTS assay to identify small molecule antagonists of the farnesoid-X-receptor (FXR) signaling pathway - cell viability counter screen (AID 743221; active = well fitted cell-killing curve with a large enough effect in the repeat runs, not every such curve was filed as active; note: nearly all actives have a fitted effect of over 50% in size)
Method in brief: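 Quantitative HTS of the Tox21 10K library run in parallel with the beta-lactamase reporter read. HEK 293T cells carrying a UAS-driven bla reporter got compound and 50 uM CDCA (final) for 16 h; ATP-based luminescence followed.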

Measured: Potency

CCCC/C=C\CCCCCCCCCC=O
not listed: [8] | [9] | [10]
inactive: all other assays above

FC(F)(F)c1ccccc1-n1ccnc1
inactive: [1] | [8] | [9] | [10] | [6]

c1ccc2nccnc2c1
not listed: [2] | [5] | [9]
inactive: all other assays above

CC(C)=O
inactive: [1] | [2] | [10] | [6] | [7]

CCNC(=O)C1CC(C)CCC1C(C)C (configuration not stated)
not listed: [3] | [5] | [8]
inactive: all other assays above

CC(C(=O)O)c1ccc2c(c1)CC(=O)c1ccccc1S2 (configuration not stated)
inactive: [1] | [8] | [9] | [4] | [10]

C=CC(OCC)OCC
inactive: [1] | [2] | [9] | [4] | [6] | [7]

CC(C)C(=O)OCc1cccc(OC(=O)[C@@H]2N3C(=O)[C@@H](NC(=O)Cc4ccccc4)[C@H]3SC2(C)C)c1
not listed: [3] | [5] | [8]
inactive: all other assays above

CC(CC=O)CCCC(C)(C)O (configuration not stated)
inactive: [1] | [2] | [9] | [4] | [10] | [6]

Cc1ccc(C=O)cc1C
not listed: [2] | [5] | [9]
inactive: all other assays above

CCCCCCOc1ccccc1C(N)=O
inactive: [1] | [2] | [9] | [4] | [6] | [7]

Cc1cccc(C)c1OCC(C)N (configuration not stated)
inactive: [1] | [8] | [3] | [4] | [10]

COCCOCCOCCOCCOCCO
inactive: [1] | [2] | [9] | [4] | [6] | [7]

CC(COC(C)(C)C)OCCCO (configuration not stated)
not listed: [2] | [9]
inactive: all other assays above

C=C(C)C1CCC(C)(O)CC1 (configuration not stated)
not listed: [2] | [3] | [5]
inactive: all other assays above

COC(=O)c1ccccc1C(=O)c1ccc(OCCN2CCCCC2)cc1
inactive: [1] | [2] | [9] | [3] | [10] | [6]

O=S(=O)(O)CCN1CCN(CCO)CC1
not listed: [2] | [9] | [10]
inactive: all other assays above

O=Cc1ccc(Cl)c(Cl)c1
not listed: [3] | [5] | [8]
inactive: all other assays above

COc1ccc(C2CNC(=O)C2)cc1OC1CCCC1 (configuration not stated)
not listed: [3] | [5] | [8]
inactive: all other assays above

CC1=C(C(=O)O)N2C(=O)[C@@H](NC(=O)[C@H](N)c3ccc(O)cc3)[C@H]2SC1
inactive: [1] | [8] | [3] | [4] | [10] | [6]

C=C(C)C(=O)OCCN(CC)CC
not listed: [3] | [5] | [8]
inactive: all other assays above

CCCCCCN
not listed: [3] | [5] | [8]
inactive: all other assays above

CCOCCOC(=O)/C=C/c1ccc(OC)cc1
not listed: [2] | [5] | [9]
inactive: all other assays above

CC(N)C(=O)OC(C)(C)Cc1ccc(Cl)cc1 (configuration not stated)
inactive: [1] | [2] | [9] | [10] | [6]

CCOC(=O)CC(=O)c1ccccc1
not listed: [3] | [5] | [8]
inactive: all other assays above

C=C1CC/C=C(\C)CC[C@@H]2[C@@H]1CC2(C)C
not listed: [2] | [9]
inactive: all other assays above

COc1ccc2c(c1OC)C(=O)O[C@@H]2[C@H]1c2c(cc3c(c2OC)OCO3)CCN1C
inactive: [1] | [2] | [4] | [10] | [6]

CCOC(=O)/C=C/c1ccccc1
not listed: [3] | [5] | [8]
inactive: all other assays above

CCO[Si](CCCS)(OCC)OCC
inactive: [1] | [2] | [4] | [10]

O=C(O)Cc1cn(-c2ccccc2)nc1-c1ccc(Cl)cc1
inactive: [2] | [8] | [9] | [4] | [10]

C[C@@H](Oc1ccc(CNC(=O)c2cccnc2Oc2ccc3c(c2)OCO3)c(F)c1)C(=O)O
not listed: [1]
inactive: all other assays above

NS(=O)(=O)c1cc2c(cc1Cl)CN(C1CCCCC1)C2=O
inactive: [1] | [8] | [3] | [4] | [7]

COc1nccnc1NS(=O)(=O)c1ccc(N)cc1
inactive: [2] | [8] | [9] | [3] | [10] | [6]

C=C(C)C(=O)OCCNC(C)(C)C
inactive: [1] | [4] | [10] | [6] | [7]

NCCN1CCOCC1
inactive: [1] | [8] | [4] | [10] | [6]

CC(=O)N[C@@H](CCC(=O)O)C(=O)O
inactive: [1] | [8] | [4] | [10]

CC(C)(C)c1n[nH]c(=S)n(N)c1=O
inactive: [1] | [8] | [4] | [6]

Cc1ccccc1C(=O)Nc1ccc(C(=O)N2CCCC(N(C)C)c3ccccc32)cc1 (configuration not stated)
inactive: [1] | [4] | [10] | [6]

CCCCCCCCCCCCCC
inactive: [1] | [8] | [4] | [6] | [7]

CCOc1cc([N+](=O)[O-])c(OCC)cc1N1CCOCC1
inactive: [1] | [8] | [4] | [10] | [6] | [7]

Cc1cccc(OCC(O)CNC(C)(C)C)c1C (configuration not stated)
inactive: [1] | [8] | [4] | [6] | [7]

CC(=O)CCCCn1c(=O)c2c(ncn2C)n(C)c1=O
inactive: [2] | [8] | [9] | [4] | [10]

CC(S)C(=O)NCC(=O)O (configuration not stated)
inactive: [1] | [8] | [4] | [10] | [6] | [7]

O=P(O)(O)OP(=O)(O)O
inactive: [1] | [4] | [10] | [6] | [7]

CCn1ccc(NS(=O)(=O)c2ccc(N)cc2)nc1=O
inactive: [2] | [8] | [9] | [4] | [10] | [6]

CCOC(=O)c1ncn2c1CN(C)C(=O)c1cc(F)ccc1-2
inactive: [1] | [8] | [4] | [10]

CC(=O)NCc1c(I)c(NC(C)=O)c(I)c(C(=O)O)c1I
inactive: [1] | [4] | [10] | [6]

CC1=CCC(C(C)C)=CC1
inactive: [1] | [4] | [10]

CC/C=C\CC1=C(C)CCC1=O
inactive: [1] | [8] | [4] | [10] | [6]

O=C(NCCc1c[nH]c2ccccc12)c1cccnc1
not listed: [2] | [8] | [9]
inactive: all other assays above

O=C(NCC(O)CO)c1c(I)c(C(=O)NCC(O)CO)c(I)c(N(CCO)C(=O)CO)c1I (configuration not stated)
inactive: [1] | [8] | [3] | [10] | [6]
